# Whole data set: some 2,900 compounds, median “NF-kB SEAP reporter activity, fold change vs agonist alone” near 0.99, cut for the highest 2% near 2.6. For the sample, the highest values were picked, then their nearest neighbours and some compounds at random.
# Tests used:
# RAW-Dual [1] = test: NF-kB SEAP reporter activity, fold change vs agonist alone; cytotoxicity flag (confluency mask): not cytotoxic; higher = enhanced NF-kB activity
# Outline: (§1)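 RAW-Dual macrophages were seeded in DMEM at 50,000 cells/well in 384-well plates, given 50 nL of library stock by pin tool, and given a PRR agonist 1 h later. Plates were held at 37 °C, 5% CO2 for 20 hours, after which supernatant was read for IRF by QuantiLuc luminescence and for NF-κB by QuantiBlue absorbance at 620 nm. Reporter activity is expressed as fold change over wells that received agonist alone. A well was called cytotoxic when IncuCyte confluency fell below 70% of agonist controls in both mask sets.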
# RAW-Dual [2] = test: NF-kB SEAP reporter activity, fold change vs agonist alone; higher = enhanced NF-kB activity; conditions: library stock concentration (final ~1000-fold dilution): 10 mM
# Outline: as §1
# RAW-Dual [3] = test: NF-kB SEAP reporter activity, fold change vs agonist alone; cytotoxicity flag (confluency mask): cytotoxic (confluency <70% of control); higher = enhanced NF-kB activity
# Outline: as §1
# [4] = agonist: ODN 1826 (TLR9) 0.5 ug/mL
# [5] = agonist: Pam2CSK4 (TLR2/6) 0.1 ug/mL
# [6] = agonist: Pam3CSK4 (TLR2/1) 0.1 ug/mL
# [7] = cytotoxicity flag (confluency mask): not cytotoxic, agonist: Imiquimod (TLR7) […]
# [8] = cytotoxicity flag (confluency mask): not cytotoxic, agonist: MPLA (TLR4) […]
# [9] = cytotoxicity flag (confluency mask): cytotoxic (confluency <70% of control), agonist: Imiquimod (TLR7) […]
# [10] = cytotoxicity flag (confluency mask): cytotoxic (confluency <70% of control), agonist: MPLA (TLR4) […]
smiles,measurement,setting,value
CC1OC(=O)C(C)C1CC(O)C(C)(O)C1CCC2(O)C3=CC(=O)C4CC(O)C(O)CC4(C)C3CCC12C (stereo not given) (library stock concentration (final ~1000-fold dilution): 10 mM),NF-kB SEAP reporter activity,RAW-Dual [1]; agonist: LPS (TLR4) 0.1 ug/mL,1.18
same,NF-kB SEAP reporter activity,RAW-Dual [1]; [4],1.02
same,NF-kB SEAP reporter activity,RAW-Dual [1]; [5],1.16
same,NF-kB SEAP reporter activity,RAW-Dual [1]; [6],1.23
CC1OC(=O)C(C)C1CC(O)C(C)(O)C1CCC2(O)C3=CC(=O)C4CC(O)C(O)CC4(C)C3CCC12C (stereo not given),NF-kB SEAP reporter activity,RAW-Dual [2]; [7],1.02
same,NF-kB SEAP reporter activity,RAW-Dual [2]; [8],1.05
CCOc1cc(N)c([N+](=O)[O-])cc1C(=O)NC1CCN(CC2CC=CCC2)CC1.O=C(O)C(O)C(O)C(=O)O (stereo not given) (library stock concentration (final ~1000-fold dilution): 10 mM),NF-kB SEAP reporter activity,RAW-Dual [1]; agonist: LPS (TLR4) 0.1 ug/mL,1.38
same,NF-kB SEAP reporter activity,RAW-Dual [1]; [4],0.18
same,NF-kB SEAP reporter activity,RAW-Dual [1]; [5],0.898
same,NF-kB SEAP reporter activity,RAW-Dual [1]; [6],0.739
CCOc1cc(N)c([N+](=O)[O-])cc1C(=O)NC1CCN(CC2CC=CCC2)CC1.O=C(O)C(O)C(O)C(=O)O (stereo not given),NF-kB SEAP reporter activity,RAW-Dual [2]; [7],1.28
same,NF-kB SEAP reporter activity,RAW-Dual [2]; [8],1.03
CCC(Nc1ncnc2[nH]cnc12)c1oc2ccccc2c(=O)c1-c1cccc(F)c1 (stereo not given) (library stock concentration (final ~1000-fold dilution): 10 mM),NF-kB SEAP reporter activity,RAW-Dual [1]; agonist: LPS (TLR4) 0.1 ug/mL,0.907
same,NF-kB SEAP reporter activity,RAW-Dual [1]; [4],0.718
same,NF-kB SEAP reporter activity,RAW-Dual [1]; [5],0.443
same,NF-kB SEAP reporter activity,RAW-Dual [1]; [6],0.61
CCC(Nc1ncnc2[nH]cnc12)c1oc2ccccc2c(=O)c1-c1cccc(F)c1 (stereo not given),NF-kB SEAP reporter activity,RAW-Dual [2]; [7],0.582
same,NF-kB SEAP reporter activity,RAW-Dual [2]; [8],0.924
O=C(Oc1cccc(F)c1OC(=O)c1cccc(O)c1)c1cccc(O)c1,NF-kB SEAP reporter activity,RAW-Dual [2]; [9],0.964
same,NF-kB SEAP reporter activity,RAW-Dual [2]; [10],1.24
O=C(Oc1cccc(F)c1OC(=O)c1cccc(O)c1)c1cccc(O)c1 (library stock concentration (final ~1000-fold dilution): 10 mM),NF-kB SEAP reporter activity,RAW-Dual [3]; agonist: LPS (TLR4) 0.1 ug/mL,1.21
same,NF-kB SEAP reporter activity,RAW-Dual [3]; [4],0.597
same,NF-kB SEAP reporter activity,RAW-Dual [3]; [5],0.639
same,NF-kB SEAP reporter activity,RAW-Dual [3]; [6],0.541
CC(C)C(NC(=O)c1ccc2ccccc2n1)C(=O)NC(CC(=O)O)C(=O)COc1c(F)cccc1F (stereo not given),NF-kB SEAP reporter activity,RAW-Dual [2]; [7],1.01
same,NF-kB SEAP reporter activity,RAW-Dual [2]; [8],1.14
CC(C)C(NC(=O)c1ccc2ccccc2n1)C(=O)NC(CC(=O)O)C(=O)COc1c(F)cccc1F (stereo not given) (library stock concentration (final ~1000-fold dilution): 10 mM),NF-kB SEAP reporter activity,RAW-Dual [1]; agonist: LPS (TLR4) 0.1 ug/mL,1.05
same,NF-kB SEAP reporter activity,RAW-Dual [1]; [4],1.05
same,NF-kB SEAP reporter activity,RAW-Dual [1]; [5],1.03
same,NF-kB SEAP reporter activity,RAW-Dual [1]; [6],1.26
CC12CCC3C(CCC4C(C)(C(=O)O)CCCC34C)(CC1=O)C2 (stereo not given),NF-kB SEAP reporter activity,RAW-Dual [2]; [7],0.95
same,NF-kB SEAP reporter activity,RAW-Dual [2]; [8],1.14
CC12CCC3C(CCC4C(C)(C(=O)O)CCCC34C)(CC1=O)C2 (stereo not given) (library stock concentration (final ~1000-fold dilution): 10 mM),NF-kB SEAP reporter activity,RAW-Dual [1]; agonist: LPS (TLR4) 0.1 ug/mL,1.41
same,NF-kB SEAP reporter activity,RAW-Dual [1]; [4],1.11
same,NF-kB SEAP reporter activity,RAW-Dual [1]; [5],1.13
same,NF-kB SEAP reporter activity,RAW-Dual [1]; [6],1.02
O=C1OC(=O)C2C3CCC(O3)C12 (stereo not given),NF-kB SEAP reporter activity,RAW-Dual [2]; [7],1.93
same,NF-kB SEAP reporter activity,RAW-Dual [2]; [8],2.03
O=C1OC(=O)C2C3CCC(O3)C12 (stereo not given) (library stock concentration (final ~1000-fold dilution): 10 mM),NF-kB SEAP reporter activity,RAW-Dual [1]; agonist: LPS (TLR4) 0.1 ug/mL,3.23
same,NF-kB SEAP reporter activity,RAW-Dual [1]; [4],2
same,NF-kB SEAP reporter activity,RAW-Dual [1]; [5],1.84
same,NF-kB SEAP reporter activity,RAW-Dual [1]; [6],1.76
CS(=O)(=O)O.Cc1c(O)cccc1C(=O)NC(CSc1ccccc1)C(O)CN1CC2CCCCC2CC1C(=O)NC(C)(C)C (stereo not given) (library stock concentration (final ~1000-fold dilution): 10 mM),NF-kB SEAP reporter activity,RAW-Dual [1]; agonist: LPS (TLR4) 0.1 ug/mL,4.08
same,NF-kB SEAP reporter activity,RAW-Dual [1]; [4],1.02
same,NF-kB SEAP reporter activity,RAW-Dual [1]; [5],0.418
same,NF-kB SEAP reporter activity,RAW-Dual [1]; [6],0.656
CS(=O)(=O)O.Cc1c(O)cccc1C(=O)NC(CSc1ccccc1)C(O)CN1CC2CCCCC2CC1C(=O)NC(C)(C)C (stereo not given),NF-kB SEAP reporter activity,RAW-Dual [2]; [7],2.13
same,NF-kB SEAP reporter activity,RAW-Dual [2]; [8],2.22
CC(C)(C)NC(=O)C1CN(Cc2cccnc2)CCN1CC(O)CC(Cc1ccccc1)C(=O)NC1c2ccccc2CC1O.O=S(=O)(O)O (stereo not given) (library stock concentration (final ~1000-fold dilution): 10 mM),NF-kB SEAP reporter activity,RAW-Dual [1]; agonist: LPS (TLR4) 0.1 ug/mL,1.3
same,NF-kB SEAP reporter activity,RAW-Dual [1]; [4],1.15
same,NF-kB SEAP reporter activity,RAW-Dual [1]; [5],1.2
same,NF-kB SEAP reporter activity,RAW-Dual [1]; [6],1.34
CC(C)(C)NC(=O)C1CN(Cc2cccnc2)CCN1CC(O)CC(Cc1ccccc1)C(=O)NC1c2ccccc2CC1O.O=S(=O)(O)O (stereo not given),NF-kB SEAP reporter activity,RAW-Dual [2]; [7],1.07
same,NF-kB SEAP reporter activity,RAW-Dual [2]; [8],1.21
C=C(C)C(=O)Nc1cccc(-c2ncnc3[nH]cc(C(=O)OCC)c23)c1 (library stock concentration (final ~1000-fold dilution): 10 mM),NF-kB SEAP reporter activity,RAW-Dual [1]; agonist: LPS (TLR4) 0.1 ug/mL,1.36
same,NF-kB SEAP reporter activity,RAW-Dual [1]; [4],1.14
same,NF-kB SEAP reporter activity,RAW-Dual [1]; [5],1.44
same,NF-kB SEAP reporter activity,RAW-Dual [1]; [6],1.27
C=C(C)C(=O)Nc1cccc(-c2ncnc3[nH]cc(C(=O)OCC)c23)c1,NF-kB SEAP reporter activity,RAW-Dual [2]; [7],1.01
same,NF-kB SEAP reporter activity,RAW-Dual [2]; [8],1.18
C=C1C(=O)OC2/C=C(\C)CC/C=C(\C)CCC12 (stereo not given),NF-kB SEAP reporter activity,RAW-Dual [2]; [7],0.262
same,NF-kB SEAP reporter activity,RAW-Dual [2]; [8],0.198
C=C1C(=O)OC2/C=C(\C)CC/C=C(\C)CCC12 (stereo not given) (library stock concentration (final ~1000-fold dilution): 10 mM),NF-kB SEAP reporter activity,RAW-Dual [1]; agonist: LPS (TLR4) 0.1 ug/mL,0.231
same,NF-kB SEAP reporter activity,RAW-Dual [1]; [4],0.213
same,NF-kB SEAP reporter activity,RAW-Dual [1]; [5],0.153
same,NF-kB SEAP reporter activity,RAW-Dual [1]; [6],0.197
CC(=O)ON=C1C(c2c(O)[nH]c3cc(Br)ccc23)=Nc2ccccc21 (library stock concentration (final ~1000-fold dilution): 10 mM),NF-kB SEAP reporter activity,RAW-Dual [1]; agonist: LPS (TLR4) 0.1 ug/mL,3.28
same,NF-kB SEAP reporter activity,RAW-Dual [1]; [4],1.19
same,NF-kB SEAP reporter activity,RAW-Dual [1]; [5],1.55
same,NF-kB SEAP reporter activity,RAW-Dual [1]; [6],1.41
CC(=O)ON=C1C(c2c(O)[nH]c3cc(Br)ccc23)=Nc2ccccc21,NF-kB SEAP reporter activity,RAW-Dual [2]; [7],1.07
same,NF-kB SEAP reporter activity,RAW-Dual [2]; [8],1.48
CCN(CC)CCOC(=O)C(Cc1cccc2ccccc12)CC1CCCO1.O=C(O)C(=O)O (stereo not given) (library stock concentration (final ~1000-fold dilution): 10 mM),NF-kB SEAP reporter activity,RAW-Dual [1]; agonist: LPS (TLR4) 0.1 ug/mL,1.08
same,NF-kB SEAP reporter activity,RAW-Dual [1]; [4],0.731
same,NF-kB SEAP reporter activity,RAW-Dual [1]; [5],0.761
same,NF-kB SEAP reporter activity,RAW-Dual [1]; [6],1.01
CCN(CC)CCOC(=O)C(Cc1cccc2ccccc12)CC1CCCO1.O=C(O)C(=O)O (stereo not given),NF-kB SEAP reporter activity,RAW-Dual [2]; [8],0.821
Nc1nc(NCCNc2ncc(-n3ccnc3)c(-c3ccc(Cl)cc3Cl)n2)ccc1[N+](=O)[O-],NF-kB SEAP reporter activity,RAW-Dual [2]; [7],2.49
same,NF-kB SEAP reporter activity,RAW-Dual [2]; [8],2.25
Nc1nc(NCCNc2ncc(-n3ccnc3)c(-c3ccc(Cl)cc3Cl)n2)ccc1[N+](=O)[O-] (library stock concentration (final ~1000-fold dilution): 10 mM),NF-kB SEAP reporter activity,RAW-Dual [1]; agonist: LPS (TLR4) 0.1 ug/mL,2.5
same,NF-kB SEAP reporter activity,RAW-Dual [1]; [4],2.96
same,NF-kB SEAP reporter activity,RAW-Dual [1]; [5],1.46
same,NF-kB SEAP reporter activity,RAW-Dual [1]; [6],2.83
Cc1cncc(CN2CCC(=C3c4ccc(Cl)cc4CCc4cccnc43)CC2)c1.O=C(O)/C=C/C(=O)O (library stock concentration (final ~1000-fold dilution): 10 mM),NF-kB SEAP reporter activity,RAW-Dual [3]; agonist: LPS (TLR4) 0.1 ug/mL,0.652
same,NF-kB SEAP reporter activity,RAW-Dual [3]; [4],0.37
same,NF-kB SEAP reporter activity,RAW-Dual [3]; [5],0.456
same,NF-kB SEAP reporter activity,RAW-Dual [3]; [6],0.408
Cc1cncc(CN2CCC(=C3c4ccc(Cl)cc4CCc4cccnc43)CC2)c1.O=C(O)/C=C/C(=O)O,NF-kB SEAP reporter activity,RAW-Dual [2]; [9],1.02
same,NF-kB SEAP reporter activity,RAW-Dual [2]; [10],0.719
CCC1OC(=O)C(C)C(OC2CC(C)(OC)C(O)C(C)O2)C(C)C(OC2OC(C)CC(N(C)C)C2O)C(C)(O)CC(C)CN(C)C(C)C(O)C1(C)O.O.O (stereo not given),NF-kB SEAP reporter activity,RAW-Dual [2]; [7],0.506
same,NF-kB SEAP reporter activity,RAW-Dual [2]; [8],1.46
CCC1OC(=O)C(C)C(OC2CC(C)(OC)C(O)C(C)O2)C(C)C(OC2OC(C)CC(N(C)C)C2O)C(C)(O)CC(C)CN(C)C(C)C(O)C1(C)O.O.O (stereo not given) (library stock concentration (final ~1000-fold dilution): 10 mM),NF-kB SEAP reporter activity,RAW-Dual [1]; agonist: LPS (TLR4) 0.1 ug/mL,1.49
same,NF-kB SEAP reporter activity,RAW-Dual [1]; [4],0.371
same,NF-kB SEAP reporter activity,RAW-Dual [1]; [5],0.896
same,NF-kB SEAP reporter activity,RAW-Dual [1]; [6],0.978

# From the supplement of paper PMC10037445
